# Reference: PubChem BioAssay AID1445 (SRMLSC, 2008)
# About 910 (0.41%) of roughly 220,000 compounds were called active.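 Rule for the calls: active = primary inhibition above the hit cutoff, then over 50% inhibition at one or more dose response concentrations (cut at about 23% in these data, passing the limit was not always enough); inconclusive = conflicting primary data, or primary hits not chosen for dose response; inactive = low primary inhibition, or under 50% at every dose.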 The list comes from a sample in which actives are over-represented; it also holds similar structures and randomly drawn compounds. Measured potencies and affinities stand elsewhere.
# Molecular target: Aminopeptidase N (Plasmodium falciparum (isolate 3D7)) (UniProt O96935)
# Test: P. falciparum M1AAP inhibitors, biochemical, fluorogenic H-Leu-NHMec substrate, 1536-well (AID 1445);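 note: plate controls were DMSO full reaction for no effect and no enzyme background for full effect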
# Settings: recombinant M1AAP, H-Leu-NHMec fluorogenic kinetic assay
# [1] = at 30 µM, hits give high values unless noted
# Chain of Aminopeptidase N (Plasmodium falciparum (isolate 3D7)) (O96935 whole entry, looked up): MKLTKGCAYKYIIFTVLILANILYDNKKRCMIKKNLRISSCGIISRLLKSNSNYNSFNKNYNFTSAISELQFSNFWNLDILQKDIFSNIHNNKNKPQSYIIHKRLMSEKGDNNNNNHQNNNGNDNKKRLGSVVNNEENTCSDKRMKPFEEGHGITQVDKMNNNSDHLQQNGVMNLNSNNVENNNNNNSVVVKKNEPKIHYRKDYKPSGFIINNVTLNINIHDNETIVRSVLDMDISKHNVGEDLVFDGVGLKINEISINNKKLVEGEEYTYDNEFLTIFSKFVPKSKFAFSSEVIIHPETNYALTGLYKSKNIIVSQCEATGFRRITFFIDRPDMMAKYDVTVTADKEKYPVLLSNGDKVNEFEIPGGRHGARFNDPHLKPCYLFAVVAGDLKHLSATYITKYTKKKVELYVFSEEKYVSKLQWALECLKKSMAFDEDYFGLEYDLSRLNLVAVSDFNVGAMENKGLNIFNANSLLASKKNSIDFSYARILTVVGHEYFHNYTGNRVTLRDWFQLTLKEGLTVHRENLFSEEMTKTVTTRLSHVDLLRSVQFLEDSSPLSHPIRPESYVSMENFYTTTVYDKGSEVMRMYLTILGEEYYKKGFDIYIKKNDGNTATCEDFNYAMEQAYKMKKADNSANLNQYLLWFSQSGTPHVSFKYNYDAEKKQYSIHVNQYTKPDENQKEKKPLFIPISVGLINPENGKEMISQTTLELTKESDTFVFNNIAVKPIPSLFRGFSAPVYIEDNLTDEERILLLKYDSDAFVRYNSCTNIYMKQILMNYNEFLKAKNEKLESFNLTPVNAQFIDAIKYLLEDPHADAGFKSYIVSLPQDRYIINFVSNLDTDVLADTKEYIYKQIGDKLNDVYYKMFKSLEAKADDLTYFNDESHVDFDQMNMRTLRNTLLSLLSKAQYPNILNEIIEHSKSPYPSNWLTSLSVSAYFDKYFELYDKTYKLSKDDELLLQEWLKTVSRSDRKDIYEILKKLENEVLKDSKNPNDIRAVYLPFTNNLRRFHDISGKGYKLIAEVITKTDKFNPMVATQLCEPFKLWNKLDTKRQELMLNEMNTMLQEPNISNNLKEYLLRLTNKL
smiles,measurement,setting,value
O=C1c2ccccc2C(=O)N1c1nc2nccc(-c3ccccc3)n2n1,inhibition,[1],-0.09% (inactive)
COc1ccc([N+](=O)[O-])cc1N(CC(O)CN1CCCC1)S(=O)(=O)c1ccc(C)cc1 (centres undefined),inhibition,[1],2.31% (inactive)
Nc1ccc(-c2nc3cc(N)ccc3s2)cc1,inhibition,[1],13% (inactive)
COc1ccc(C(=O)NC2CCN(C(=S)NCc3ccco3)CC2)cc1,inhibition,[1],4.73% (inactive)
COC(=O)c1ccc(CSc2nc(C(F)(F)F)c3c(c2C#N)CCC3)o1,inhibition,[1],3.42% (inactive)
Nc1c(S(=O)(=O)c2ccccc2)c2nc3ccccc3nc2n1Cc1ccco1,inhibition,[1],21.5% (inactive)
COc1ccc(S(=O)(=O)N2CCC(C(=O)NCCc3ccccc3)CC2)cc1OC,inhibition,[1],-1.88% (inactive)
CCn1nnnc1SCC(=O)Nc1ccc(OCc2ccccc2)cc1,inhibition,[1],7.63% (inactive)
COc1cc(/C=C2\OC(=O)c3c(OC)cccc32)ccc1O,inhibition,[1],18.4% (inactive)
CCN1C(=S)SC(=O)C1=C1C=C(C)N(Cc2ccco2)C(C)=C1,inhibition,[1],12.6% (inactive)
COC(=O)CNC(=O)C(C)NC(=O)OCc1ccccc1 (centres undefined),inhibition,[1],3.83% (inactive)
COc1ccc(Cc2nnc(SCC(=O)NC3CCCCC3)n2C)cc1,inhibition,[1],24.3% (active)
CCOc1cc(/C=N/N=C2/NC(=O)C(CC(=O)O)S2)ccc1OCc1ccc(Cl)cc1 (centres undefined),inhibition,[1],9.38% (inactive)
COc1ccc(/C=C\C(=O)NCC(=O)N/N=C/c2ccc(O)cc2O)cc1,inhibition,[1],33.7% (inactive)
O=c1ccc2ccc(Oc3ccc([N+](=O)[O-])cc3[N+](=O)[O-])cc2o1,inhibition,[1],11.5% (inactive)
CCOc1cc(/C=N/NC(=O)c2ccc(-c3csc(Nc4ccc(C)cc4)n3)cc2)ccc1OCC(=O)O,inhibition,[1],14.3% (inactive)
CC1CCN(CCc2nc3cc(NS(=O)(=O)c4ccc(F)cc4)ccc3n2C)CC1,inhibition,[1],-3.38% (inactive)
O=C(Nc1cccc(S(=O)(=O)N2CCCCC2)c1)c1ccccc1NS(=O)(=O)c1ccc(F)cc1,inhibition,[1],11.5% (inactive)
O=C(CCc1ccccc1)N/N=C/c1cc(Br)ccc1O,inhibition,[1],16.7% (inactive)
CC(=O)CSc1nc(-c2cccs2)c(C#N)c(=O)[nH]1,inhibition,[1],7.78% (inactive)
CCOC(=O)C1=C(O)/C(=C/c2ccc(-c3ccccc3C(=O)O)o2)SC1=Nc1ccc(OC)cc1,inhibition,[1],26.2% (active)
Cc1ccc(CSC2=Nc3ccccc3C3=NC(CC(=O)NCc4ccco4)C(=O)N23)cc1 (centres undefined),inhibition,[1],25.5% (active)
Cc1ccc(C)c(Oc2coc3cc(OCC(=O)Nc4ccccc4C(C)C)ccc3c2=O)c1,inhibition,[1],2.02% (inactive)
Cc1cccc(-c2c3c(=O)n(C)c(=O)n(C)c3cn2C(C)(C)C)c1,inhibition,[1],7.14% (inactive)
CC(=O)Nc1ccc2nc(-c3ccncc3)[nH]c2c1,inhibition,[1],10.3% (inactive)
O=S(=O)(NCc1ccccn1)c1cccc2nsnc12,inhibition,[1],3.36% (inactive)
CCOC(=O)c1c(C)oc2ccc(NS(=O)(=O)c3ccc(C(=O)O)cc3)cc12,inhibition,[1],10.2% (inactive)
Cc1ccc(N(CC(=O)NC(C)(C)C)C(=O)CS(=O)CC(=O)Nc2ccc3c(c2)OCO3)cc1 (centres undefined),inhibition,[1],8.92% (inactive)
CC/C(C)=C1\SC(N2CCN(c3cccc(C(F)(F)F)c3)CC2)=NC1=O,inhibition,[1],-4.38% (inactive)
CN(C(=O)c1cnc2n(c1=O)CCS2)C1CCCCC1,inhibition,[1],7.72% (inactive)
O=C(O)c1ccc(N/N=C/c2ccc(-c3cccc(Cl)c3)o2)cc1,inhibition,[1],13.1% (inactive)
CC(=C\c1ccccc1)/C=C1/SC(=S)N(C(C(=O)O)C(C)C)C1=O (centres undefined),inhibition,[1],8.4% (inactive)
O=C(NCc1ccccc1)C1CCCN(S(=O)(=O)c2cccnc2)C1 (centres undefined),inhibition,[1],20% (inactive)
CCn1c(=O)c(C(=O)NNS(=O)(=O)c2ccc(C)cc2)c(O)c2ccccc21,inhibition,[1],5.97% (inactive)
O=C(Cc1ccc(Br)cc1)N/N=C/c1ccc(-c2cccc(C(=O)O)c2)o1,inhibition,[1],14.3% (inactive)
O=S(=O)(Nc1ccncc1Cl)c1cc(Cl)ccc1Cl,inhibition,[1],4.72% (inactive)
C=CCNc1nc2ccccc2c(=O)[nH]1,inhibition,[1],7.55% (inactive)
Nc1nonc1C(=O)N/N=C/c1ccncc1,inhibition,[1],9.52% (inactive)
Cc1ccc(CNC(=O)C(Cc2ccccc2)NS(=O)(=O)c2cccs2)cc1 (centres undefined),inhibition,[1],-3.28% (inactive)
O=C1NCCN(Cc2cccc(Oc3ccccc3)c2)C1CC(=O)N1CCCCO1 (centres undefined),inhibition,[1],1.7% (inactive)
Cc1ccc(C(=O)C2=C(O)C(=O)N(Cc3ccccc3)C2c2cccnc2)o1 (centres undefined),inhibition,[1],15.2% (inactive)
COc1cc(/C=C/C(=O)NCCn2c(C)cc3ccccc32)cc(OC)c1OC,inhibition,[1],8.36% (inactive)
COc1cccc(-n2c(C)cc(/C=C3/C(=N)N4C(=NC3=O)SN=C4S(C)(=O)=O)c2C)c1,inhibition,[1],16.2% (inactive)
CN1CCN(Cc2nc3ccccc3c(=O)n2Cc2nc(-c3ccc4ccccc4c3)cs2)CC1,inhibition,[1],-1.75% (inactive)
CN(CC(=O)Nc1ccc(F)cc1)C(=O)COc1ccc(C(=O)c2ccccc2)cc1,inhibition,[1],2.01% (inactive)
Cc1cccc(NC(=O)c2ccccc2OCC(=O)c2ccc(F)cc2)c1,inhibition,[1],3.15% (inactive)
COc1ccccc1CCNS(=O)(=O)c1cn(C)c(=O)n(C)c1=O,inhibition,[1],-3.3% (inactive)
O=C(O)C(c1ccccc1)C1(O)CCCC1 (centres undefined),inhibition,[1],16.5% (inactive)
COc1ccc(CNC(=S)NC(C)CCc2ccccc2)cc1 (centres undefined),inhibition,[1],-0.16% (inactive)
CC[C@@H]1CC=C[C@H]2[C@H]1C(=O)N(Cc1ccccc1)[C@H]2c1ccc(OC)c(Cl)c1,inhibition,[1],4.5% (inactive)
CCOC(=O)c1cc(C)[nH]c(=S)c1C#N,inhibition,[1],5.55% (inactive)
COc1ccc(NC(=O)Nc2cccc(Cl)c2Cl)c(OC)n1,inhibition,[1],4.95% (inactive)
O=C(N/N=C/c1ccco1)c1cc(Br)ccc1OCc1ccccc1,inhibition,[1],4.59% (inactive)
COc1ccc2ccccc2c1/C=N/O,inhibition,[1],6.62% (inactive)
Cc1ccc(SCc2[nH]nc3c2C2(C(=O)N(C)c4ccccc42)C(C#N)=C(N)O3)cc1 (centres undefined),inhibition,[1],5.03% (inactive)
CCCOc1ccc(CSc2n[nH]c(C)n2)cc1,inhibition,[1],8.48% (inactive)
CCc1ccc(C(=O)CN2C(=O)NC(C)(CCc3ccccc3)C2=O)cc1 (centres undefined),inhibition,[1],0.01% (inactive)
N/C(=N\OC(=O)CCCOc1ccccc1)c1ccncc1,inhibition,[1],2.2% (inactive)
CC(C)C[C@H](NC(=O)c1nc[nH]c1C(=O)N1CCN(C(=O)OC(C)(C)C)CC1)C(=O)OC(C)(C)C,inhibition,[1],14.4% (inactive)
NC(=S)N=Nc1c(O)[nH]c2ccccc12,inhibition,[1],23.1% (inactive)
C=CCn1c(COc2ccc(Cl)cc2)nnc1SCC(=O)N/N=C/c1ccccc1,inhibition,[1],0.22% (inactive)
COc1cnn(Cc2ccccc2)c(=O)c1SCc1ccccc1,inhibition,[1],2.35% (inactive)
CCCCOc1ccc(C(=O)O)cc1,inhibition,[1],9.1% (inactive)
O=C(CNC(=O)c1cccc(Br)c1)N/N=C/c1cc(Br)cc(Br)c1O,inhibition,[1],0.13% (inactive)
CCC1=NN2C(=N)/C(=C\c3ccc(OCc4cc(=O)n5nc(CC)sc5n4)c(OC)c3)C(=O)N=C2S1,inhibition,[1],32.8% (inactive)
Cc1ccccc1C(=O)NC1CCN(CC(=O)NCc2ccc(F)cc2)CC1,inhibition,[1],3.39% (inactive)
O=C(N/N=C/c1cc([N+](=O)[O-])ccc1O)c1ccncc1,inhibition,[1],18.8% (inactive)
CCOC(=O)C1(CCOc2ccccc2)CCN(Cc2cnc(C)[nH]2)CC1,inhibition,[1],6.06% (inactive)
C=CCn1c(N)cc(=O)nc1SCC(=O)NC(C)c1ccccc1 (centres undefined),inhibition,[1],-2.4% (inactive)
Brc1ccccc1-c1csnn1,inhibition,[1],2.07% (inactive)
O=S(=O)(c1ccccc1)c1nc(NCc2ccccc2)sc1Cl,inhibition,[1],3.65% (inactive)
COC(=O)CSc1ncnc2scc(-c3ccccc3)c12,inhibition,[1],8.48% (inactive)
N#Cc1cc2c(nc1SCc1ccccc1)CCCCC2,inhibition,[1],5.06% (inactive)
CS(=O)(=O)c1ccc2nnn(OCC(=O)Nc3ccc(Br)cc3Br)c2c1,inhibition,[1],1.15% (inactive)
CC(=O)c1cc(CN2C(=O)CCC2=O)cs1,inhibition,[1],-1.15% (inactive)
COc1cccc(NC(=O)C2CCCN2C(=O)Nc2cccc(F)c2)c1 (centres undefined),inhibition,[1],14.7% (inactive)
COc1ccc(Nc2nc(C(=O)N(CCO)Cc3ccccc3)cs2)cc1,inhibition,[1],0.85% (inactive)
Cc1ccc(NC(=O)CC2NCCN(Cc3ccccc3)C2=O)cc1 (centres undefined),inhibition,[1],8.69% (inactive)
Cc1ccc(N(CC(=O)NN=C2CCN(C)CC2)S(=O)(=O)c2ccccc2)c(C)c1,inhibition,[1],-0.06% (inactive)
O=C(Cn1cnc([N+](=O)[O-])n1)N/N=C/c1ccc2ccccc2c1,inhibition,[1],10.2% (inactive)
CCOC(=O)N1CCN(c2c(NCCCN(C)c3ccccc3)c(=O)c2=O)CC1,inhibition,[1],6.93% (inactive)
CCCc1nnc(NC(=O)Cn2c(=O)oc3ccccc32)s1,inhibition,[1],-0.7% (inactive)
CCOC(=O)C(CC)/C(C)=N/NC(=O)c1ccc([N+](=O)[O-])cc1 (centres undefined),inhibition,[1],2.15% (inactive)
C=C1CCN([C@H](C(=O)NCc2ccco2)C(C)C)S(=O)(=O)c2ccccc21,inhibition,[1],11% (inactive)
CC(=O)c1cccc(NC(=O)N2CCCC2C(=O)Nc2cc(C)ccc2C)c1 (centres undefined),inhibition,[1],-1.28% (inactive)
COc1ccc(NC(=O)N2CCCC2C(=O)Nc2ccc(C)cc2)cc1 (centres undefined),inhibition,[1],-3.34% (inactive)
CC1(C)CC(=O)C2=C(C1)N=C1SCCC(=O)N1C2c1cccc([N+](=O)[O-])c1 (centres undefined),inhibition,[1],18% (inactive)
Cc1c(NC(=O)c2ccccc2NS(=O)(=O)c2ccc(F)cc2)c(=O)n(-c2ccccc2)n1C,inhibition,[1],20.1% (inactive)
Cc1c(NC(=O)c2ccccc2NS(=O)(=O)c2ccc(Br)cc2)c(=O)n(-c2ccccc2)n1C,inhibition,[1],24.5% (active)
Cc1c(NS(=O)(=O)c2ccc(C(=O)NCc3ccccc3)cc2)c(=O)n(-c2ccccc2)n1C,inhibition,[1],0.49% (inactive)
Cc1c(NS(=O)(=O)c2cccc(C(=O)NCc3ccncc3)c2)c(=O)n(-c2ccccc2)n1C,inhibition,[1],-2.28% (inactive)
Cc1ccc(S(=O)(=O)Nc2c(C)n(C)n(-c3ccccc3)c2=O)cc1C(=O)NCc1ccccn1,inhibition,"at 30 µM, hits give high values",28.8% (active)
same,inhibition,at 100 µM (top of the series),42.4% (inactive)
CC(=O)Nc1ccc(S(=O)(=O)Nc2c(C)n(C)n(-c3ccccc3)c2=O)cc1,inhibition,[1],0.31% (inactive)
